Experimental data from PubChem BioAssay (NCATS).
Inconclusive results are not listed. Calls of active or inactive are those of the source. Calls come from the whole dose curve; as a rule, active = well fitted curve in the direction sought with a large enough effect; inconclusive = small, poorly fitted or top-dose-only effect, or another doubt; inactive = no such curve, though single readings can be large; an effect the other way counts as inactive or inconclusive.

Legend:
[1] = tested on: Zika virus NS2B-NS3 protease (linked construct); assay: Primary screen NINDS Rhodamine qHTS for Zika virus inhibitors (AID 1347160); note: nearly all actives have a fitted effect of over 55% in size
Outline: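 Purified linked NS2B-NS3 protease (NS2B hydrophilic domain joined to NS3 protease by flexible linker), 25 nM in 10 mM Tris-HCl pH 8.0, 0.01% Tween 20. Compounds titrated, 15 min preincubation at room temperature; 1.5 microM Rhodamine110 substrate, FITC fluorescence change over 15 min.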

[2] = target: Calcium and integrin-binding protein 1 (Homo sapiens) (UniProt Q99828); assay: Primary qHTS for Identification of Calcium Integrin Binding Protein 1 (CIB1) Competitor (AID 1508620);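 note: GST tagged CIB1 binding a fluorescein labelled alphaIIb integrin peptide tracer; top concentration of the series differs between compounds; % is set by controls: 0 for no effect and ±100 for the full control effect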
Outline: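 Fluorescence polarization competition: GST-tagged CIB1 (1 uM final) preincubated with compound 15 min at room temperature, then FITC-labelled alphaIIb peptide (100 nM final) added. After 15 min at room temperature, polarization read at Ex 480/Em 540.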

[3] = target: Glutathione peroxidase 1 (Homo sapiens) (UniProt P07203); assay: Primary qHTS Assay for Inhibitors of Recombinant Selenoprotein Glutathione Peroxidase 1 (GPX1) (AID 1845191); note: nearly all actives have a fitted effect of over 65% in size
Outline: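 GR-coupled assay: compounds preincubated 30 min at room temperature with GPX1, then reaction started with CHP; final 10 nM GPX1, 1 mM GSH, 0.5 mM CHP, 0.5 mM NADPH, 100 nM GR, 0.01% BSA, pH 7.5 Tris buffer. NADPH fluorescence (340/450 nm) read at 0 and 15 min.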

[4] = target: Phospholipid hydroperoxide glutathione peroxidase GPX4 (Homo sapiens) (UniProt P36969); assay: Primary qHTS Assay for Inhibitors of Recombinant Selenoprotein Glutathione Peroxidase 4 (GPX4) (AID 1845192); note: nearly all actives have a fitted effect of over 65% in size
Outline: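 GR-coupled assay: recombinant GPX4 preincubated 30 min with compound at room temperature; final 200 nM GPX4, 1 mM GSH, 0.5 mM cumene hydroperoxide, 0.5 mM NADPH, 100 nM GR, 0.01% BSA, pH 7.5 Tris. NADPH fluorescence (340/450 nm) read at 0 and 15 min.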

[5] = target: Luciferin 4-monooxygenase (Photinus pyralis) (UniProt P08659); assay: Primary firefly luciferase (FLuc) qHTS assay for identification of artifact compounds. (AID 1845220); conditions: outcome: dose series up to 54.1 µM unless noted; note: nearly all actives have a fitted effect of over 60% in size
Outline: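 Titrated compounds were incubated 15 min at RT, protected from light, with luciferin and ATP at 10 uM; reaction started with 10 nM FLuc, luminescence imaged at 5 min, and concentration-response fitted by Hill equation.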

[6] = Primary fluorescence-based thiol-reactive (MSTI) qHTS assay for identification of artifact compounds. (AID 1845221);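 note: thiol-reactive compounds lower the probe fluorescence signal; nearly all actives have a fitted effect of over 65% in size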
Outline: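 Compounds were incubated 1 h at room temperature in the dark with the MSTI probe (4 uM) in PBS pH 7.4, 2% DMSO. Signals were normalized between Acetyl-MSTI and MSTI.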

[7] = tested on: Nanoluciferase (engineered Oplophorus gracilirostris luciferase); assay: Primary Nanoluciferase (NLuc) qHTS assay for identification of artifact compounds. (AID 1845222);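 note: NLuc secreted into diluted conditioned medium of S16 cells; 0% = DMSO and -100% = no enzyme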
Outline: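 qHTS format, against NLuc in S16 cell-conditioned medium. Nano-Glo substrate 1:100 was added after 15 min at room temperature. Luminescence was taken after a further 5 min.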

[8] = Primary redox qHTS assay for identification of artifact compounds. (AID 1845223);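 note: 0% = DMSO and 100% = reference compound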
Outline: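 Amplex Red (25 uM) and HRP (250 mU/mL) in HBSS, with compounds for 15 min, then 250 uM DTT for 30 min, room temperature, dark. Fluorescence 525/598 nm read; normalized to DMSO and 10 uM DA3003; Hill fit.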

HaCat = assay: Cytotoxic Profiling of Annotated Libraries Using Quantitative High-Throughput Screening (AID 1296008); conditions: Five cell lines viability, CellTiter-Glo ATP luminescence, 48-72 h; max response: active compounds read low; note: nearly all actives have a fitted effect of over 60% in size; for max response: % is set by controls: 0 for no effect and ±100 for the full control effect
Outline: (§1)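 Cells exposed to compounds for 48 or 72 hr at 37 degrees Celsius. Viability read as ATP-coupled luminescence with CellTiter-Glo after 10 min at room temperature.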

NIH3T3 = assay: as above; conditions: Five cell lines viability, CellTiter-Glo ATP luminescence, 48-72 h; max response: active compounds read low
Outline: as §1

C33A = assay: Primary qHTS to identify gynecologic anti-cancer compounds using libraries of approved drugs and bioactive compounds (AID 1345084); conditions: Gynecologic cancer cell panel viability, ATPlite luminescence, 48 h; series mostly up to 57.5 µM; note: % is set by controls: 0 for no effect and ±100 for the full control effect; nearly all actives have a fitted effect of over 55% in size
Outline: (§2)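 Luminescence from the ATPlite ATP-monitoring reagent indicates viable cell number; lower signal means cytotoxicity. Cells received compound 16 h after seeding and were exposed for 48 h across five concentrations.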

CAOV3 = assay: as above; conditions: Gynecologic cancer cell panel viability, ATPlite luminescence, 48 h; series mostly up to 57.5 µM
Outline: as §2

CASKI = assay: as above; conditions: Gynecologic cancer cell panel viability, ATPlite luminescence, 48 h; series mostly up to 57.5 µM
Outline: as §2

Es-2 = assay: as above; conditions: Gynecologic cancer cell panel viability, ATPlite luminescence, 48 h; series mostly up to 57.5 µM
Outline: as §2

Hek293T = assay: as above; conditions: Gynecologic cancer cell panel viability, ATPlite luminescence, 48 h, control line for the selectivity index; series mostly up to 57.5 µM
Outline: as §2

JEG-3 = assay: as above; conditions: Gynecologic cancer cell panel viability, ATPlite luminescence, 48 h; series mostly up to 57.5 µM
Outline: as §2

OV90 = assay: as above; conditions: Gynecologic cancer cell panel viability, ATPlite luminescence, 48 h; series mostly up to 57.5 µM
Outline: as §2

PA-1 = assay: as above; conditions: Gynecologic cancer cell panel viability, ATPlite luminescence, 48 h; series mostly up to 57.5 µM
Outline: as §2

Tov-21-G = assay: as above; conditions: Gynecologic cancer cell panel viability, ATPlite luminescence, 48 h; series mostly up to 57.5 µM
Outline: as §2

Tov112D = assay: as above; conditions: Gynecologic cancer cell panel viability, ATPlite luminescence, 48 h; series mostly up to 57.5 µM
Outline: as §2

Phospholipid hydroperoxide glutathione peroxidase GPX4 (Homo sapiens), sequence (P36969 whole entry, looked up): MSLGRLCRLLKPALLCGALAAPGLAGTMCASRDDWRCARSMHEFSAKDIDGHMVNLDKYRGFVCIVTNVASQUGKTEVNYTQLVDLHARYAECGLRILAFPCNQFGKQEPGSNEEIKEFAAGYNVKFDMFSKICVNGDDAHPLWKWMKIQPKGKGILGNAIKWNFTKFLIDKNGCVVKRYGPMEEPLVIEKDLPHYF
Calcium and integrin-binding protein 1 (Homo sapiens), sequence (Q99828 whole entry, looked up): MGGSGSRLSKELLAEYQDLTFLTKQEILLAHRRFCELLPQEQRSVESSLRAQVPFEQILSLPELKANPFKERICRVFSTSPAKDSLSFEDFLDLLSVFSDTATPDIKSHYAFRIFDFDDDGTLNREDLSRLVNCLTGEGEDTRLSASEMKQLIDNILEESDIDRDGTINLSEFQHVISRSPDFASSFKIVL
Glutathione peroxidase 1 (Homo sapiens), sequence (P07203 whole entry, looked up): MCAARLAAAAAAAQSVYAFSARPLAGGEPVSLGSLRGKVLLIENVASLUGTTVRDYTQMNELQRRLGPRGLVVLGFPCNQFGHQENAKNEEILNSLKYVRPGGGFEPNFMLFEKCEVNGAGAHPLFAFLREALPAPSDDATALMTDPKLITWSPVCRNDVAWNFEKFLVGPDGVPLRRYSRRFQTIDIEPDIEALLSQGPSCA

COC(=O)[C@@]1(C)C(=O)C=C[C@]2(C)c3c(O)cc(C(C)C)cc3[C@H](O)[C@@H](OC(C)=O)C12 (stereo not given in full)
inactive: Potency [1] | Potency [2] | Potency [3] | Potency [4] | outcome [5] inactive [at 25.7 µM] | Potency [6] | Potency [7] | Potency [8] | outcome (HaCat) | max response (NIH3T3) -1.38% | Potency (C33A) | Potency (CAOV3) | Potency (CASKI) | Potency (Es-2) | Potency (Hek293T) | Potency (JEG-3) | Potency (OV90) | Potency (PA-1) | Potency (Tov-21-G) | Potency (Tov112D)

CN=C(NS(=O)(=O)c1ccc(Cl)cc1)N1C[C@H](c2ccccc2)C(c2ccc(Cl)cc2)=N1
inactive: Potency [1] | Potency [2] | Potency [4] | outcome [5] | Potency [6] | Potency [7] | Potency [8] | max response (HaCat) -7.89% | max response (NIH3T3) 4.13% | Potency (C33A) | Potency (CAOV3) | Potency (CASKI) | Potency (Es-2) | Potency (Hek293T) | Potency (JEG-3) | Potency (OV90) | Potency (PA-1) | Potency (Tov-21-G) | Potency (Tov112D)

CCCCCn1cc(C(=O)c2cccc3ccccc23)c2ccccc21
inactive: Potency [1] | Potency [3] | Potency [4] | outcome [5] | Potency [6] | Potency [7] | Potency [8] | max response (HaCat) -4.01% | max response (NIH3T3) 4.48% | Potency (C33A) | Potency (CAOV3) | Potency (CASKI) | Potency (Es-2) | Potency (Hek293T) | Potency (JEG-3) | Potency (OV90) | Potency (PA-1) | Potency (Tov-21-G) | Potency (Tov112D)

CCOP(=O)(OCC)Oc1ccc2c(C)cc(=O)oc2c1
inactive: Potency [1] | Potency [2] | Potency [3] | outcome [5] | Potency [6] | Potency [7] | Potency [8] | max response (HaCat) -15.5% | max response (NIH3T3) -21.6% | Potency (C33A) | Potency (CAOV3) | Potency (CASKI) | Potency (Es-2) | Potency (OV90) | Potency (PA-1) | Potency (Tov-21-G) | Potency (Tov112D)

CCC1CN2CCC3(C(=O)Nc4cccc(O)c43)C2CC1/C(=C/OC)C(=O)OC (stereo not given)
inactive: Potency [1] | Potency [2] | Potency [3] | Potency [4] | outcome [5] | Potency [6] | Potency [7] | Potency [8] | outcome (HaCat) | max response (NIH3T3) 4.67% | Potency (C33A) | Potency (CAOV3) | Potency (CASKI) | Potency (Es-2) | Potency (Hek293T) | Potency (JEG-3) | Potency (OV90) | Potency (PA-1) | Potency (Tov-21-G) | Potency (Tov112D)
